From PubChem
BoNT A protease: blocks Botulinum neurotoxin A light chain protease; multiplex microsphere protease substrate cleavage, flow cytometry; inhibition, % at 10 µM; actives 0.17% (n = 360,000); AID 588499; further: plate controls were buffer without enzyme for full effect and enzyme alone for no effect
Bead autofluor: compound fluorescence in toxin protease inhibitor counterscreen; fluorescence intensity (no concentration beside the values); actives 3.1% (n = 360,000); compound autofluorescence counterscreen, microsphere flow cytometry; stronger effect = higher value; in the data active means fluorescence intensity above about 16000; inconclusive means no clear call, values can overlap the other calls
Anthrax LF prot: inhibitors of Bacillus anthracis lethal factor protease | multiplex microsphere protease cleavage assay, LF | inhibition, % at 10 µM | actives 0.12% (n = 360,000); further: plate controls were buffer without enzyme for full effect and enzyme alone for no effect
Target sequence (P15917 whole entry, looked up): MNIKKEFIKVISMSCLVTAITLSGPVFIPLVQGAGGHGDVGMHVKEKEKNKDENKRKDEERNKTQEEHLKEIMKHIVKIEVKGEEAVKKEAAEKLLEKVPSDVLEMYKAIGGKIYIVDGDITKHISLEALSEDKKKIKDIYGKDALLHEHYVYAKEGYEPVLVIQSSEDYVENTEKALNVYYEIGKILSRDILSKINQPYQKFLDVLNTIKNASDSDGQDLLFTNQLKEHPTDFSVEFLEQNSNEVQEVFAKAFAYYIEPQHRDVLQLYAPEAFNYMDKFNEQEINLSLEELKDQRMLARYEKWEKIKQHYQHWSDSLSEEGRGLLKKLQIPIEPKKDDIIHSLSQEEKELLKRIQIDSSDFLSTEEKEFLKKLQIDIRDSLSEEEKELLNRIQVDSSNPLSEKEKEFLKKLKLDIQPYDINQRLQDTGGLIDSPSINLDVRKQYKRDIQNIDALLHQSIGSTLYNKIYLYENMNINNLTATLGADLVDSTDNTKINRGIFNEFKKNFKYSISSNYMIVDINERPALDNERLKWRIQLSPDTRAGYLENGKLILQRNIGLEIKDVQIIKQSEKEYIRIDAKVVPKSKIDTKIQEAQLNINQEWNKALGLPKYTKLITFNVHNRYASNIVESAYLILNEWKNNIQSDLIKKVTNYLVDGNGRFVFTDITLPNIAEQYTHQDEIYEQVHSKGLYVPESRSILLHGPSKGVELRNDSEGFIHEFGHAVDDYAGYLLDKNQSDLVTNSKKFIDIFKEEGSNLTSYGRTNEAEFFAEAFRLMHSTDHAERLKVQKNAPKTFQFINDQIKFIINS
BJeLR lethal: BJeLR cell viability loss; BJeLR (HRASV12) viability, CellTiter-Glo ATP luminescence, 48 h; AID 1554; actives 0.17% (n = 300,000); inhibition, % (test concentration not listed); in the data active means inhibition above about 50%; inconclusive means no clear call, values can overlap the other calls
BoNT F protease: BoNT F light chain protease inhibition; inhibition, % at 10 µM; Multiplex microsphere protease cleavage assay, flow cytometry; AID 588497; actives 0.22% (n = 360,000); in the data active means inhibition above about 35%, passing the limit was not always enough; inconclusive means no clear call, values can overlap the other calls; further: plate controls were buffer without enzyme for full effect and enzyme alone for no effect
Vc quorum ag: inducers of Vibrio cholerae quorum light production without autoinducers; V. cholerae BH1578 lux reporter, luminescence, 6 h; AID 588436; activation, % at 18.7 µM; actives 0.16% (n = 350,000); in the data active means activation mostly above about 9.7%, no sharp cut-off; inconclusive means no clear call, values can overlap the other calls; inactive means mostly below about 3.7%
* = called active by the depositor. This is a sample that favours compounds with a hit; in the whole collection about 3.7% have one here. Unless noted, no stated cut-off is given here; in the data, active means inhibition above about 30%; inconclusive means no clear call, values can overlap the other calls; inactive means below that.

How did CCCCC1(CC)C(=O)NC(=O)NC1=Nc1ccc(OC)cc1 (stereo not given) do in these assays?
BoNT A protease: 3.0; Bead autofluor: 21503*; Anthrax LF prot: -0.6; BJeLR lethal: -1.4; BoNT F protease: 5.0; Vc quorum ag: 14.3

How did CC(O)(c1cccc(F)c1)c1nc(-c2cc(F)cc(F)c2)cs1 (stereo not given) do in these assays?
BoNT A protease: 0.3; Bead autofluor: 3620; Anthrax LF prot: 0.2; BoNT F protease: -3.9; Vc quorum ag: -2.5

What do the screens show for `Cc1cc(C)nc(N2CCC(C(=O)NCCc3ccc(F)cc3)CC2)n1`?
BoNT A protease: inconclusive; Bead autofluor: 26052*; Anthrax LF prot: 0.1; BJeLR lethal: -6.8; BoNT F protease: -8.6; Vc quorum ag: inactive

Results for Cc1cc(OCc2nn[nH]n2)c2c3c(c(=O)oc2c1)CCC3 ?
BoNT A protease: 2.7; Bead autofluor: 19295*; Anthrax LF prot: -3.3; BJeLR lethal: 1.2; BoNT F protease: 5.6; Vc quorum ag: 6.2

What do the screens show for `CC(=O)Oc1ccc(-c2cccc(C(=O)NCC(=O)O)c2)cc1`?
BoNT A protease: -1.9; Bead autofluor: 23862*; Anthrax LF prot: -1.2; BJeLR lethal: -9.0; BoNT F protease: -1.7; Vc quorum ag: inactive

How did CCCNC(=O)C1(C)CCCN(CC(=O)c2ccc3c(c2)OCCO3)C1 (stereo not given) do in these assays?
BoNT A protease: -0.3; Bead autofluor: 3077; Anthrax LF prot: -5.6; BoNT F protease: 8.1; Vc quorum ag: -0.5

How did CC(C)(C)n1nnnc1C(c1cc2ccccc2o1)N1CCN(C(=O)OCc2ccccc2)CC1 (stereo not given) do in these assays?
BoNT A protease: 0.9; Bead autofluor: 6266; Anthrax LF prot: 6.8; BoNT F protease: -8.0

What do the screens show for `COc1ccc(NC(=O)CSc2nnc(-c3ccccc3)n2N)cc1`?
BoNT A protease: 0.4; Bead autofluor: 3565; Anthrax LF prot: -4.1; BJeLR lethal: -16.9; BoNT F protease: -0.9; Vc quorum ag: -0.3

Results for CC1CC(=O)N(CC(=O)Nc2ccc3c(c2)OCCO3)c2ccccc2S1 (stereo not given) ?
BoNT A protease: -0.5; Bead autofluor: 16421*; Anthrax LF prot: -1.1; BJeLR lethal: 1.0; BoNT F protease: 1.5; Vc quorum ag: 0.3

Results for NC(=O)C1CCN(C(=O)C(=O)c2cn(CC(=O)N3CCCCCC3)c3ccccc23)CC1 ?
BoNT A protease: 39.3*; Bead autofluor: 7217; Anthrax LF prot: 38.9*; BJeLR lethal: 8.3; BoNT F protease: 17.0; Vc quorum ag: -10.8

Results for CCc1cc(C(=O)Nc2ccccc2)cs1 ?
BoNT A protease: -2.0; Bead autofluor: 16734*; Anthrax LF prot: -2.5; BJeLR lethal: 6.3; BoNT F protease: -4.3; Vc quorum ag: inactive

Results for COc1ccccc1N(CN1CCCC1=O)C(=O)c1c(F)cccc1Cl ?
BoNT A protease: inconclusive; Bead autofluor: inconclusive; Anthrax LF prot: -6.8; BJeLR lethal: 9.6; BoNT F protease: -2.4; Vc quorum ag: -0.4

Results for COc1ccc(N2CCN(C(=O)CC3NC4CCCCC4NC3=O)CC2)cc1 (stereo not given) ?
BoNT A protease: 1.5; Bead autofluor: 22113*; Anthrax LF prot: -1.2; BJeLR lethal: 9.5; BoNT F protease: 2.2; Vc quorum ag: 5.9

Results for O=C(CSc1nnc(-c2cnccn2)n1Cc1ccco1)c1ccccc1 ?
BoNT A protease: -2.5; Bead autofluor: 17135*; Anthrax LF prot: -4.1; BJeLR lethal: 1.6; BoNT F protease: -5.9; Vc quorum ag: inactive

Results for CCN(CC)S(=O)(=O)c1cccc(C(=O)NC2CCCCC2)c1 ?
BoNT A protease: inconclusive; Bead autofluor: 21448*; Anthrax LF prot: 1.0; BJeLR lethal: -14.2; BoNT F protease: -0.7; Vc quorum ag: -2.7

What do the screens show for `O=C(O)CCC(=O)N1CCc2cc(S(=O)(=O)NC3CCCC3)ccc21`?
BoNT A protease: -1.8; Bead autofluor: 21391*; Anthrax LF prot: 1.7; BJeLR lethal: -1.0; BoNT F protease: -2.8; Vc quorum ag: inactive

Results for Cc1ccc(S(=O)(=O)N2CCOCC2)cc1C(=O)NCCCN1CCCC1=O ?
BoNT A protease: -0.1; Bead autofluor: 3856; Anthrax LF prot: -13.9; BoNT F protease: 2.7; Vc quorum ag: 0.5

How did Cc1ccc(S(=O)(=O)c2nc(-c3ccco3)oc2SCC(N)=O)cc1 do in these assays?
BoNT A protease: -6.7; Bead autofluor: 4062; Anthrax LF prot: -2.6; BJeLR lethal: 1.6; BoNT F protease: -21.8; Vc quorum ag: -0.3

What do the screens show for `COc1ccc(NC(=O)COC(=O)c2ccc(OCc3c(C)noc3C)cc2)cc1OC`?
BoNT A protease: -0.8; Bead autofluor: 21341*; Anthrax LF prot: 1.9; BJeLR lethal: 12.9; BoNT F protease: -0.7; Vc quorum ag: -5.3

How did O=C(Nc1ccc(F)cc1)NC1CCN(Cc2nnnn2Cc2ccco2)CC1 do in these assays?
BoNT A protease: inconclusive; Bead autofluor: 22240*; Anthrax LF prot: -2.4; BJeLR lethal: -8.9; BoNT F protease: 0.3; Vc quorum ag: inactive

What do the screens show for `CN(C)/C(CN1CCOCC1)=C1\N=C(c2ccccc2)OC1=O`?
BoNT A protease: 0.2; Bead autofluor: 23718*; Anthrax LF prot: 0.7; BJeLR lethal: 0.2; BoNT F protease: -0.9; Vc quorum ag: -0.6

Results for Cc1cc(NN)nc(NS(=O)(=O)c2ccc(Cl)cc2)n1 ?
BoNT A protease: -0.1; Bead autofluor: 4034; Anthrax LF prot: -4.5; BJeLR lethal: -8.9; BoNT F protease: 3.1; Vc quorum ag: 1.1

Results for CCCCC[C@@H](C)N1C[C@@H](COCc2ccccc2)Oc2cc(N3CCC[C@@H]3COC)ccc2S1(=O)=O ?
BoNT A protease: 0.7; Bead autofluor: 5441; Anthrax LF prot: -1.4; BoNT F protease: -7.2

What do the screens show for `COC(=O)c1cc(-c2ccccc2)sc1NC(=O)CN1C(=O)c2ccccc2C1=O`?
BoNT A protease: inconclusive; Bead autofluor: 23511*; Anthrax LF prot: -3.5; BJeLR lethal: -3.3; BoNT F protease: -1.6; Vc quorum ag: -3.0

How did CCc1ccccc1N1CCN(S(=O)(=O)c2cc(OC)ccc2OC)CC1 do in these assays?
BoNT A protease: inconclusive; Bead autofluor: 23647*; Anthrax LF prot: -5.9; BJeLR lethal: 4.9; BoNT F protease: -2.2; Vc quorum ag: inactive

Results for CC1/C(=N/O)CC(c2ccccc2)N(C)C1c1ccccc1 (stereo not given) ?
BoNT A protease: 0.1; Bead autofluor: 5753; Anthrax LF prot: -1.2; BJeLR lethal: -14.5; BoNT F protease: -2.0; Vc quorum ag: 6.7

What do the screens show for `Cc1nnc(SCCn2c(N3CCC(C)CC3)nc3c2c(=O)[nH]c(=O)n3C)s1`?
BoNT A protease: 1.9; Bead autofluor: 16118; Anthrax LF prot: -0.2; BJeLR lethal: 5.5; BoNT F protease: 2.6; Vc quorum ag: -0.4
